This is an account of results in PubChem BioAssay (Tox21).

Records with an inconclusive call do not appear. Where a call stands in place of a potency, no number is given. Calls of active or inactive are those of the source. The call rests on the fitted dose curve; in most records, active means well fitted activation curve with a large enough effect in the repeat runs; inconclusive means weak or mixed curves; inactive means flat fitted curve, though single readings scatter.
Potency means the concentration at half of the fitted maximal effect.

This assay is described as follows: A CellTox Green Cytotoxicity Assay to monitor cytotoxicity in HepG2 cells - 40 hour (AID 1224879). Further: nearly all actives have a fitted effect of over 40% in size. The conditions noted are these: CellTox Green fluorescence; series mostly up to 76.8 µM. A digest of the protocol:
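Using 1536-well format, dye-containing HepG2 suspension was seeded, allowed 5 h at 37 C/5% CO2, dosed by pintool with compounds, positive and negative controls, and imaged for fluorescence across 40 h.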
`CCCCCCCCCCCCCCCCCCn1cc[n+](C)c1`: the Potency was 19.4 µM (active).
Consider `COC[C@H](C)N(C(=O)CCl)c1c(C)csc1C`, for which the Potency result is “inactive”.
The result for `C[C@H]1CC[C@@H]2[C@@H](C)[C@H]3[C@H](C[C@H]4[C@@H]5CC=C6CC(O[C@@H]7O[C@H](CO)[C@H](O)[C@H](O[C@@H]8O[C@H](CO)[C@@H](O)[C@H](O)[C@H]8O)[C@H]7O[C@H]7O[C@@H](C)[C@H](O)[C@@H](O)[C@H]7O)CC[C@]6(C)[C@H]5CC[C@]34C)N2C1` (stereo partly specified) reads 22.6 µM (active).
In the case of `Cc1cc(C)cc(OP(=O)(Oc2cc(C)cc(C)c2)Oc2cc(C)cc(C)c2)c1`, the Potency entry was “inactive”.
Take `Cc1ccc(C(=O)Cl)cc1`: the Potency result is “inactive”.
For `COP(N)(=S)OC`, the Potency entry is “inactive”.
Under `NNC(=O)c1ccccc1` stands “inactive”.
Under `CCN` stands “inactive”.
For the molecule `N#Cc1ccccc1N`, the Potency entry was “inactive”.
The result for `CN(CCCC(O)c1cccnc1)N=O` (stereo unspecified) reads “inactive”; that for `S=C=Nc1cccc2ccccc12`, “inactive”; that for `O=C(CCCN1CCC2(CC1)C(=O)NCN2c1ccccc1)c1ccc(F)cc1`, “inactive”.
The result for `CC(C)(C)OO` reads “inactive”; that for `C[C@]12CC[C@@H]3c4ccc(OC(=O)N(CCCl)CCCl)cc4CC[C@H]3[C@@H]1CC[C@@H]2O`, “inactive”; that for `ClCCN1CCOCC1`, “inactive”.
`[Hg+2].[I-].[I-]`: the Potency was 6.16 µM (active).
The result for `Cl/C=C\CCl` reads “inactive”; that for `CC(O)C#N` (stereo unspecified), “inactive”; that for `c1ccc(OCC2CO2)cc1` (stereo unspecified), “inactive”.
Under `ClC1=C(Cl)[C@]2(Cl)[C@@H]3[C@@H]4C[C@@H]([C@H]5O[C@@H]45)[C@@H]3[C@@]1(Cl)C2(Cl)Cl` stands 49 µM (active).
The result for `CCOCCOC(C)=O` reads “inactive”.
